Shown are actives, neighbours in structure and some others; about 12% of the full set was active somewhere.
Sfp PPTase inh = blocks B. subtilis Sfp PPTase activity; Q9F4F7; Biochemical Sfp PPTase activity, qHTS; hit rate 3.5% among 310,000; Potency, µM, without a hit: largest response in the series, negative = inhibition, usual class: inhibitors;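 further: the enzyme is Sfp with the accession as filed and its product quenches rhodamine fluorescence; 0% = enzyme reaction without inhibitor and -100% = no enzyme wells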
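Buffer: 50 mM Hepes-Na pH 7.6, 10 mM MgCl2, 0.01% Nonidet P-40, 0.01% BSA. Enzyme 15 nM, pre-exposed to compound 15 min; substrates then added and fluorescence change tracked over 30 min.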
G9a block = inhibitors of human histone lysine methyltransferase G9a; Q96KQ7; G9a H3K9 monomethylation, AlphaScreen, 2 h; Potency, µM (titrated, usually from 102 µM), without a hit: at the top dose activity, negative = inhibition, actives largely listed as inhibitors; hit rate 8.8% among 350,000; AID 504332; further: on the % scale 0 is the no-effect control and ±100 the full control effect; nearly all actives have a fitted effect of over 75% in size
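Enzyme 20 nM + cpd, 15 min RT; add b-H3K9 pep 500 nM / SAM 20 uM; 2 h RT; anti-H3K9me1 Ab 0.5 ug/mL + SA donor / anti-rabbit acceptor beads 20 ug/mL each, 10 min; AlphaScreen read.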
JMJD2A Tudor = inhibitors of human JMJD2A Tudor domain. hit rate 4.4% among 390,000. Potency, µM (titrated, usually from 114 µM), for inactives: top-dose activity change, negative = inhibition, usual class: inhibitors. AlphaScreen JMJD2A-Tudor / H3K4me3 peptide binding. O75164; further: on the % scale 0 is the no-effect control and ±100 the full control effect; nearly all actives have a fitted effect of over 50% in size
BAZ2B inh = inhibitors of human BAZ2B bromodomain; hit rate 4.4% among 360,000; AlphaScreen BAZ2B-H3K14Ac peptide displacement; Q9UIF8; Potency, µM (top dose mostly 114 µM), for inactives: top-dose activity change, negative = inhibition, usual class: inhibitors; further: on the % scale 0 is the no-effect control and ±100 the full control effect; nearly all actives have a fitted effect of over 60% in size
Target sequence (Q9UIF8 whole entry, looked up): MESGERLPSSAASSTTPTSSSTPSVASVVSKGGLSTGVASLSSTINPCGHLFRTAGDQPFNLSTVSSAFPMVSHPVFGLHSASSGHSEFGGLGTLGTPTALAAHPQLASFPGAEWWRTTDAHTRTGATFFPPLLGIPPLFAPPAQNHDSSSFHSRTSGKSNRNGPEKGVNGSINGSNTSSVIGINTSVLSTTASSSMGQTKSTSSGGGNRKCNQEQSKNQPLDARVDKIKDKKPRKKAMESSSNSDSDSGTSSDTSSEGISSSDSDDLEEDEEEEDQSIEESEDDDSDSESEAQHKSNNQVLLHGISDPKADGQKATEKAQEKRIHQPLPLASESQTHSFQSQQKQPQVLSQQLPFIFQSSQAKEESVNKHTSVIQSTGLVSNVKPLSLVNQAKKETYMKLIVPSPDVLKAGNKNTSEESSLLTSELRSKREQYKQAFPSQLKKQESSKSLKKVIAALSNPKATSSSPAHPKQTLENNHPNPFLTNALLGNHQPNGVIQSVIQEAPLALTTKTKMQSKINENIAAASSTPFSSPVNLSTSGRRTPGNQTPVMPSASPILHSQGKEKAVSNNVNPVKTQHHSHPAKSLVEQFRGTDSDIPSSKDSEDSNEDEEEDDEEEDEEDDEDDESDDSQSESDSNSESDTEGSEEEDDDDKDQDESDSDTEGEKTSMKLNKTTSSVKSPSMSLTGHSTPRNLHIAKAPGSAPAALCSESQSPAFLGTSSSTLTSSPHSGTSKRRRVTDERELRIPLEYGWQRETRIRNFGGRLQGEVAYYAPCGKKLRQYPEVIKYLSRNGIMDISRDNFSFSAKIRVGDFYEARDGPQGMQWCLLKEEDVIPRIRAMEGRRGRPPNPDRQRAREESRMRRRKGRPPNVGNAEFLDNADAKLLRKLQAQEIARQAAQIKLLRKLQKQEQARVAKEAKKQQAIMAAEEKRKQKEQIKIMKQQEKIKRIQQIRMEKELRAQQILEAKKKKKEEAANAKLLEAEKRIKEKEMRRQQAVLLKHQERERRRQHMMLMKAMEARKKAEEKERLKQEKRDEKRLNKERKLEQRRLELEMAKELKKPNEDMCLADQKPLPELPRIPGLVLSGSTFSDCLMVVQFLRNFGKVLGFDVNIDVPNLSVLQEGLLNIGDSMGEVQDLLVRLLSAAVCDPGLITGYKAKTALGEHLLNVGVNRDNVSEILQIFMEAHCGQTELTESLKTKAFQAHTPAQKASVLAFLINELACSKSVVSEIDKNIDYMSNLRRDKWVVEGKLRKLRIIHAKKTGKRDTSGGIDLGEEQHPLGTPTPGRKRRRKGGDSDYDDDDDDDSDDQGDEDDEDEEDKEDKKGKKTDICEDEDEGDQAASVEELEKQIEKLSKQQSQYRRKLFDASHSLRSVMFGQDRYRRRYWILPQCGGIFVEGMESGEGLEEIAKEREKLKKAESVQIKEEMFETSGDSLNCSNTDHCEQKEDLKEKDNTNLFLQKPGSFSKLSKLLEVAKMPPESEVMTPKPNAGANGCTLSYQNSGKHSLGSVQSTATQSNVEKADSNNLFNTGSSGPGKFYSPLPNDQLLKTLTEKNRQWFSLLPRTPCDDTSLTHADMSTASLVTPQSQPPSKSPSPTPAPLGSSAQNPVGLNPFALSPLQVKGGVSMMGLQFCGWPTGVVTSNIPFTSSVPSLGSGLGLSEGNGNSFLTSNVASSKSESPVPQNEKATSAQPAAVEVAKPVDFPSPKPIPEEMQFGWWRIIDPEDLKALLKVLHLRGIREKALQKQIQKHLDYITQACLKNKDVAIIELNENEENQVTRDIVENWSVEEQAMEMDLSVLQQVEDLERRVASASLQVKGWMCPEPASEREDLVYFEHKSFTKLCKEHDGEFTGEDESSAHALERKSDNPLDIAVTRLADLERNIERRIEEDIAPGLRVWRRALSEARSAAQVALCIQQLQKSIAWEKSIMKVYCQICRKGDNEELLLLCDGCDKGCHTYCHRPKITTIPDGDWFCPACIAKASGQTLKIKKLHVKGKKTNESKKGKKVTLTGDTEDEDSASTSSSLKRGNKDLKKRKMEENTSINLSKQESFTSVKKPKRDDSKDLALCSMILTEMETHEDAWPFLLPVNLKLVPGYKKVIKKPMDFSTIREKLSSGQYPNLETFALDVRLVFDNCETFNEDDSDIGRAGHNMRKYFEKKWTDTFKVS
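BAZ2B (50 nM) with biotin-H3(5-23)K14Ac peptide (50 nM) in PBS pH 7.4, 0.01% Tween-20, preformed 30 min, then compound 30 min at room temperature; top concentration 110uM. AlphaScreen streptavidin donor/nickel chelate acceptor beads (10 ug/mL final), 20 min dark, signal read.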
HP1b binding inh = inhibitors of HP1-beta chromodomain binding to methylated histone tails; P83916; AlphaScreen HP1-beta / biotin-H3K9me3 peptide binding; Potency, µM (series often up to 114 µM), for the others: top-dose activity change, negative = inhibition, usual class: inhibitors; hit rate 0.56% among 390,000; further: nearly all actives have a fitted effect of over 70% in size
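Compound inhibition of the preformed complex between 50 nM HP1-beta and 50 nM biotinylated H3K9me3 peptide was read by AlphaScreen. Buffer was PBS pH 7.4 with 0.01% Tween-20. Incubations ran 30 min at room temperature, with 10 ug/mL donor/acceptor beads.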
PLK1 PBD inh = inhibitors of human PLK1 polo-box domain binding | Plk1 PBD binding of FITC phosphopeptide, fluorescence polarization | P53350 | hit rate 2.8% among 360,000 | Potency, µM, inactives show max response, negative = inhibition, most hits filed as inhibitors; further: series mostly up to about 57 µM; on the % scale 0 is the no-effect control and ±100 the full control effect; nearly all actives have a fitted effect of over 65% in size
Active calls of the source: *; ! = a repeat was not active; [ ] = dose if it differs, or a comment. The call rests on the fitted dose curve; in most records, active means well fitted curve in the direction sought with a large enough effect; inconclusive means small, poorly fitted or top-dose-only effect, or another doubt; inactive means no such curve, though single readings can be large; an effect the other way counts as inactive or inconclusive. Potency means the concentration at half of the fitted maximal effect.

`CC1CCCN(C(=O)Cn2nnc(-c3ccc(S(C)(=O)=O)cc3)n2)C1` (stereo not given) gave Sfp PPTase inh 0%, JMJD2A Tudor -2%, BAZ2B inh -15%, HP1b binding inh 32% and PLK1 PBD inh 1%.
Screening COc1cccc(CN(C)C[C@H]2OCc3cnnn3CCCC(=O)N([C@@H](C)CO)C[C@@H]2C)c1 returned PLK1 PBD inh -10%.
O=C1CCCCN1CC(=O)N1CCCC(Nc2ccc(F)c(F)c2)C1 (stereo not given) was read as Sfp PPTase inh 28%, G9a block 7%, JMJD2A Tudor inconclusive, BAZ2B inh -4%, HP1b binding inh 2% and PLK1 PBD inh 21µM*.
Screening Cc1nc(Nc2ncc(C(=O)Nc3c(C)cccc3Cl)s2)cc(N2CCN(CCO)CC2)n1 returned Sfp PPTase inh 18% and G9a block -6%[12.7 µM].
For O=C(Nc1n[nH]c(=S)s1)c1ccc2ccccc2c1 the results were Sfp PPTase inh inconclusive, JMJD2A Tudor -15%, BAZ2B inh -27%, HP1b binding inh 15% and PLK1 PBD inh inconclusive.
CC(c1ccco1)N(C(=O)c1ccccc1NS(=O)(=O)c1cc([N+](=O)[O-])ccc1Cl)c1ccccn1 (stereo not given) was read as Sfp PPTase inh inconclusive, G9a block 4µM*, JMJD2A Tudor 25µM*, BAZ2B inh 79µM*, HP1b binding inh -12% and PLK1 PBD inh -13%.
O=C1CC(N2CCCc3ccccc32)C(=O)N1c1ccccc1 (stereo not given) was read as Sfp PPTase inh 9%, G9a block 40µM*, JMJD2A Tudor 4%, BAZ2B inh 3%, HP1b binding inh 47% and PLK1 PBD inh -2%.
For C[C@H](NC(=O)[C@@H]1CCCN1C(=O)OC(C)(C)C)c1ccccc1 the results were PLK1 PBD inh -5%.
`O=C(NCCc1ccccc1)c1ccc2nc(-c3ccco3)c(-c3ccco3)nc2c1` gave Sfp PPTase inh 25µM*, G9a block 1.4µM*, JMJD2A Tudor 56µM*, BAZ2B inh 10µM*, HP1b binding inh inconclusive and PLK1 PBD inh inconclusive.
For Cc1onc(-c2ccccc2)c1C(=O)Nc1sc2c(c1C(N)=O)CCC2 the results were Sfp PPTase inh inconclusive, G9a block 11µM*, JMJD2A Tudor -20%[57.1 µM], BAZ2B inh inconclusive, HP1b binding inh inconclusive and PLK1 PBD inh -23%.
For CCCCCCn1c(=O)n2n(c1=O)[C@@H]1CN(S(=O)(=O)c3ccc(C)cc3)C[C@]1(O)[C@@H](OC(=O)NCC1CCCCC1)C2 the results were PLK1 PBD inh -2%.
`c1ccc2c(CN3CCSCC3)cccc2c1` gave Sfp PPTase inh inconclusive, G9a block -5%[0.501 µM], JMJD2A Tudor 20µM*, BAZ2B inh inconclusive, HP1b binding inh inconclusive and PLK1 PBD inh -13%.
S=c1[nH]nc(C2CCCCC2)n1/N=C/c1cccc(Cl)c1Cl was read as Sfp PPTase inh -3%, G9a block 8.9µM*, JMJD2A Tudor -36%, BAZ2B inh -4%, HP1b binding inh -14% and PLK1 PBD inh -28%.
`CCN(C(=O)C(C)N1C(=O)/C(=C/c2ccco2)SC1=S)C1CCS(=O)(=O)C1` (stereo not given) gave Sfp PPTase inh 16µM*, G9a block 20µM*, JMJD2A Tudor 56µM*, BAZ2B inh 45µM*, HP1b binding inh inconclusive and PLK1 PBD inh 19µM*.
COc1cc(OC)c2ccc(=O)oc2c1C(CC(=O)N1CCN(c2ccccc2)CC1)c1ccc2c(c1)OCO2 (stereo not given) was read as Sfp PPTase inh -1%, G9a block 13%[12.7 µM], JMJD2A Tudor 40µM*, BAZ2B inh 40µM*, HP1b binding inh -27% and PLK1 PBD inh -18%.
For Cc1ccc(CNS(=O)(=O)c2c(C(=O)N3CCCCCC3)c(C)n(C)c2C)cc1 the results were Sfp PPTase inh 9%, G9a block 21%, JMJD2A Tudor inconclusive, BAZ2B inh -21%[57.1 µM], HP1b binding inh -10% and PLK1 PBD inh 24µM*.
For COc1cc(F)c(S(=O)(=O)N2CCN(S(=O)(=O)c3ccc4c(c3)OCCO4)CC2)c(F)c1 the results were JMJD2A Tudor -7%.
Screening COc1ccc(O)c(C(=O)c2cnn(-c3ccccn3)c2)c1 returned Sfp PPTase inh 10%, G9a block -1%, JMJD2A Tudor -30%, BAZ2B inh -35%, HP1b binding inh -20% and PLK1 PBD inh -16%.
For Cn1cnc2cc(NCc3ccc(Cl)cc3)ccc21 the results were Sfp PPTase inh 5%, G9a block 45µM*, JMJD2A Tudor inconclusive, BAZ2B inh inconclusive, HP1b binding inh -19% and PLK1 PBD inh -11%.
For Cc1ccc(C)c(OCCC(=O)OCC(=O)NCc2ccccc2)c1 the results were G9a block 0%, JMJD2A Tudor -12%, BAZ2B inh -2%, HP1b binding inh -8% and PLK1 PBD inh -17%.
For CCc1ccc(NC(=O)c2sc(-n3nc(C)c(Cc4ccc5c(c4)OCO5)c3C)nc2C)cc1 the results were G9a block -7%[59 µM], JMJD2A Tudor -14%, BAZ2B inh -13% and HP1b binding inh 2%.
CC1(C)CCCC2(C)C3C(O)CC2(C)C(O)C31 (stereo not given) was read as Sfp PPTase inh 17%.
CC1CC(=O)Nc2ccccc2N1S(=O)(=O)c1ccccc1 (stereo not given) was read as Sfp PPTase inh -17%, G9a block -23%[59 µM], JMJD2A Tudor 18µM*, BAZ2B inh 37%, HP1b binding inh -3% and PLK1 PBD inh 27µM*.
Cc1[nH]c(-c2ccc3c(c2)OCO3)nc1C(=O)O was read as Sfp PPTase inh 56µM*, G9a block 10µM*, JMJD2A Tudor 22µM*, BAZ2B inh 50µM*, HP1b binding inh 10% and PLK1 PBD inh -8%.
For Cc1cc(C)c(Cc2c(C)nc3c(C(=O)NCc4ccco4)cnn3c2C)c(C)c1 the results were Sfp PPTase inh 56µM*, G9a block inconclusive, JMJD2A Tudor inconclusive, BAZ2B inh -8%, HP1b binding inh -8% and PLK1 PBD inh -3%.
For COc1ccc(-n2nc([N+](=O)[O-])c(=NCCc3ccc(Cl)cc3)n2O)cc1 the results were Sfp PPTase inh 10%, G9a block 11%, JMJD2A Tudor -32%, BAZ2B inh -10%[57.1 µM], HP1b binding inh -7% and PLK1 PBD inh -9%.
Screening CCOC(=O)c1ccccc1NC(=O)C1CC(=O)N(C(C)(C)C)C1 (stereo not given) returned Sfp PPTase inh 18%, G9a block 25%, JMJD2A Tudor inconclusive, BAZ2B inh 1%, HP1b binding inh 18% and PLK1 PBD inh -5%.
For CCOc1cc(C2C(C(=O)c3ccc(C)o3)=C(O)C(=O)N2CCc2ccccc2)ccc1O (stereo not given) the results were Sfp PPTase inh 1%, G9a block 45µM*, JMJD2A Tudor inconclusive, BAZ2B inh inconclusive, HP1b binding inh 15% and PLK1 PBD inh -7%.
CCN=C1S/C(=C\c2cc(Cl)c(OC)c(OC)c2)C(=O)N1CC was read as Sfp PPTase inh 8%, G9a block -12%, JMJD2A Tudor 14%, BAZ2B inh -3%, HP1b binding inh 4% and PLK1 PBD inh -12%.
